# Experimental data published in PubChem BioAssay.
# Values without a mark were called inactive. Results filed as inconclusive are left out. Calls of active or inactive are those of the source. Rule as the data show it, unless noted: active = fluorescence slope change above about 50%; inconclusive = mostly about 31% to 49%; inactive = weaker than that.
# Legend:
# [1] = biological target: ATP-dependent translocase ABCB1 (Homo sapiens) (UniProt P08183); experiment: MDR1 (ABCB1) efflux transporter inhibition, cell-based (AID 377); conditions: MDR1-expressing cells, fluorescent substrate accumulation slope; stronger effect = higher value; concentration not given here
# Sequence of ATP-dependent translocase ABCB1 (Homo sapiens) (P08183 whole entry, looked up): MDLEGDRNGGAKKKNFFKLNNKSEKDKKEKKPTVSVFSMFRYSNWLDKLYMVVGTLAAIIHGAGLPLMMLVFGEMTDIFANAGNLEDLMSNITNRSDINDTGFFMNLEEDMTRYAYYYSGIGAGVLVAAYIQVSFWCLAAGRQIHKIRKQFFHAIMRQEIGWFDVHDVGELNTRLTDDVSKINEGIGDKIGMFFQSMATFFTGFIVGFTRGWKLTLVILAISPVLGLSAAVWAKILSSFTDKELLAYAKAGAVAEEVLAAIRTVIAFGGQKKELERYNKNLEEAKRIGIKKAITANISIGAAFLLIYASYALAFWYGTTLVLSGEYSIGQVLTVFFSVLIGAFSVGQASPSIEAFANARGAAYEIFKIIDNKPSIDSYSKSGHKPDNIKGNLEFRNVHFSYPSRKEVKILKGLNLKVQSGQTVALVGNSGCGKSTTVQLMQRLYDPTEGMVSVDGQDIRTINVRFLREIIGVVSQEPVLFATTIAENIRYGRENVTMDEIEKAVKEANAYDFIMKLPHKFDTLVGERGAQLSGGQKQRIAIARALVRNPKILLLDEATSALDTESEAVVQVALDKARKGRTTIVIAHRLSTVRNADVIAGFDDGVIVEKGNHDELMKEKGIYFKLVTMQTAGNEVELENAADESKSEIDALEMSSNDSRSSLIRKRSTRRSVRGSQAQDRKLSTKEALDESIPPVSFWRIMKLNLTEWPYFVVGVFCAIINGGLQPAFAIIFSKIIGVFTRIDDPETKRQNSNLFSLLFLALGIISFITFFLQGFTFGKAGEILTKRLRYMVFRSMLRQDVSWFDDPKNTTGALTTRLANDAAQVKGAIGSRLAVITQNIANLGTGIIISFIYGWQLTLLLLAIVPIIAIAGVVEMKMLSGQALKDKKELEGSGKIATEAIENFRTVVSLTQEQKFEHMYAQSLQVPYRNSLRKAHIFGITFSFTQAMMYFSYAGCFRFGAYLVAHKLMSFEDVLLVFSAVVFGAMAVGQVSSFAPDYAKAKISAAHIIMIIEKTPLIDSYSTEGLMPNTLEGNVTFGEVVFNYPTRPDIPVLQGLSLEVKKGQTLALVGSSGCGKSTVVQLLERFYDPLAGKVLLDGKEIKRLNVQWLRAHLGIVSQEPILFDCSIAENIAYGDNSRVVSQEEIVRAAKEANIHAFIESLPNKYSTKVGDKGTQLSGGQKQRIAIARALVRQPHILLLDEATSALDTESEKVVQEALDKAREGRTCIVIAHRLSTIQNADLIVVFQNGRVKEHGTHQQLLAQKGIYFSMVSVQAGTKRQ
# [2] = test system: Neuropilin-2 / VEGF-C interaction (human); experiment: inhibitors of NRP2–VEGF-C binding, biochemical, microplate binding format, z-score (AID 743281; call rule not given here); conditions: microplate NRP2/VEGF-C binding assay; stronger effect = lower value
# [3] = growth inhibition of DIPG glioma cells, dose response, cell-based, SU-DIPG-XIII, MIPE5.0, CellTiter-Glo, qHTS (AID 1347064; cut-off not given, nearly all actives have AC50 up to about 23 µM;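 as to AC50: cells exposed to compound for 48 hours before the viability read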); conditions: SU-DIPG-XIII viability, CellTiter-Glo ATP luminescence
structure (smiles),measurement,setting,value
Cc1onc(-c2c(Cl)cccc2Cl)c1C(=O)N[C@@H]1C(=O)N2[C@@H]1SC(C)(C)[C@@H]2C(=O)O,fluorescence slope change,[1],74.3% (active)
NCc1ccc(S(N)(=O)=O)cc1,fluorescence slope change,[1],164% (active)
CN[C@H]1CC[C@@H](c2ccc(Cl)c(Cl)c2)c2ccccc21,z-score,[2],-0.0357
same,AC50,[3],26.3 µM (active)
c1ccc2[nH]c(-c3cscn3)nc2c1,fluorescence slope change,[1],17.8%
COc1ccccc1OCC(O)COC(N)=O (stereo not drawn),fluorescence slope change,[1],15.6%
C/C=C/C(=O)N(CC)c1ccccc1C,z-score,[2],-0.426
same,outcome,[3],inactive
